Test results: PubChem BioAssay (Tox21)
Results filed as inconclusive are left out. Activity calls are given as the source filed them. Unless noted, the call rests on the fitted dose curve; in most records, active means well fitted curve in the direction sought with a large enough effect in the repeat runs; inconclusive means weak or mixed curves; inactive means flat fitted curve, though single readings scatter.

How the values were obtained:
[1] = qHTS assay to test for compound auto fluorescence at 535 nm (green) in HEK293 cells (AID 720680)
[2] = qHTS assay to test for compound auto fluorescence at 460 nm (blue) in HEK293 cell free culture (AID 720681)
Method in brief: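 Test compounds were pinned into cell-free culture medium (DMEM with 10% FBS) and fluorescence was read directly at Ex/Em 405/460 nm. Signals were expressed as fluorescence equivalents of triamterene, with DMSO vehicle as control.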

[3] = qHTS assay to test for compound auto fluorescence at 590 nm (red) in HEK293 cell free culture (AID 720683)
Method in brief: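 Tox21 10K library compounds were pinned into cell-free DMEM with 10% FBS and fluorescence was read at excitation 540 nm. Activity is expressed as Rose Bengal sodium equivalency.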

[4] = qHTS assay to test for compound auto fluorescence at 590 nm (red) in HepG2 cell free culture (AID 720684)
Method in brief: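 Ex 540 / Em 590 nm read of compound in cell-free MEM (10% FBS). Rose Bengal sodium reference.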

[5] = qHTS assay to test for compound auto fluorescence at 460 nm (blue) in HepG2 cell free culture (AID 720685)
Method in brief: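 Cell-free plates of MEM plus 10% FBS received 23 nL compound or DMSO vehicle; blue-channel (405/460 nm) intensity scored against triamterene as reference fluorophore.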

[6] = qHTS assay to test for compound auto fluorescence at 535 nm (green) in HepG2 cell free culture (AID 720686)
[7] = qHTS assay to test for compound auto fluorescence at 460 nm (blue) in HepG2 cells (AID 720687)
Method in brief: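 Cells (2,000/well in MEM with 10% FBS) attached overnight at 37 C, then were exposed to compound or DMSO for 1 hr at 37 C, 5% CO2. Fluorescence read at Ex/Em 405/460 nm, expressed as triamterene-equivalent signal.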

[8] = target: Glucocorticoid receptor (Homo sapiens) (UniProt P04150); assay: qHTS assay to identify small molecule agonists of the glucocorticoid receptor (GR) signaling pathway (AID 720691; active means well fitted activation curve with a large enough effect in the signal ratio in the repeat runs, not every such curve was filed as active; the % refers to the signal ratio)
Method in brief: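 Compounds in DMSO, alongside positive controls, were added to GR-bla HeLa reporter cells and incubated 18 h at 37 C; GRE-driven beta-lactamase was detected by fluorescence after 2 h with FRET substrate at room temperature.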

[9] = target: Glucocorticoid receptor (Homo sapiens) (UniProt P04150); assay: qHTS assay to identify small molecule antagonists of the glucocorticoid receptor (GR) signaling pathway (AID 720692; active means well fitted inhibition curve with a large enough effect in the signal ratio in the repeat runs, not every such curve was filed as active; the % refers to the signal ratio)
Method in brief: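 In a 1536-well cell format, compounds were added 4 h after seeding GR-bla HeLa cells, together with dexamethasone at 5 nM final; reporter activity was measured by FRET-substrate fluorescence following 18 h at 37 C.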

Measured: Potency

Sequence of Glucocorticoid receptor (Homo sapiens) (P04150 whole entry, looked up): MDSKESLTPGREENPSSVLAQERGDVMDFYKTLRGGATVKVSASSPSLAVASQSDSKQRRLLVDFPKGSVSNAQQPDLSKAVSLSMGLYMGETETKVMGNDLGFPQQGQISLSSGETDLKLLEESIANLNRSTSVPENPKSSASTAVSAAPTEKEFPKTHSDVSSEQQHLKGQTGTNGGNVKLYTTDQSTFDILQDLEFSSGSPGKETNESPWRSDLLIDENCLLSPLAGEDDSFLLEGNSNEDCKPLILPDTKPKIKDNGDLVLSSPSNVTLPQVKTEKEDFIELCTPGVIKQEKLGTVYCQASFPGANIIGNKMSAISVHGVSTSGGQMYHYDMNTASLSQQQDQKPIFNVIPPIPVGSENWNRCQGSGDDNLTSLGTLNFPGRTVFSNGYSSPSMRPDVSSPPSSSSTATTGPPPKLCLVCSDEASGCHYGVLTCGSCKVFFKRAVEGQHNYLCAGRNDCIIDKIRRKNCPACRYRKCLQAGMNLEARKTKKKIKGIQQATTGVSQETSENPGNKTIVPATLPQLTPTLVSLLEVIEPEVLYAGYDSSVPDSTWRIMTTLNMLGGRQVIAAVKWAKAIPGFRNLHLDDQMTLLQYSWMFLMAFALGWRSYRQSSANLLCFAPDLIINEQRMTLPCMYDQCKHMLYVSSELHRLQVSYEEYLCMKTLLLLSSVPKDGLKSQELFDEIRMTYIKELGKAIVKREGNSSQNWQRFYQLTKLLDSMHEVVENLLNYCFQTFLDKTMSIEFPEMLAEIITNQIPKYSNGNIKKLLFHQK

CC(=O)c1ccccc1[N+](=O)[O-]
inactive: [1] | [2] | [3] | [4] | [5] | [6] | [7]

CC(=O)NC(=O)c1ccccc1O
inactive: [1] | [2] | [3] | [4] | [5] | [6] | [7] | [8] | [9]

CCOc1ccccc1OCC
inactive: [1] | [2] | [3] | [4] | [5] | [6] | [7] | [8] | [9]

CN(C)C(=O)Oc1cccc([N+](C)(C)C)c1
inactive: [1] | [2] | [3] | [4] | [5] | [6] | [7] | [8] | [9]

CN(C)CCCN(C)CCCN(C)C
inactive: [1] | [2] | [3] | [4] | [5] | [6] | [7] | [8] | [9]

NC(CCC(=O)O)C(=O)O (stereo not drawn)
inactive: [1] | [2] | [3] | [4] | [5] | [6] | [7] | [8] | [9]

c1coc(CNc2ncnc3nc[nH]c23)c1
inactive: [1] | [2] | [3] | [4] | [5] | [6] | [7] | [8]

O=[N+]([O-])c1ccc(/C=N\O)o1
inactive: [1] | [2] | [3] | [4] | [5] | [6] | [7] | [8] | [9]

O=C(c1ccccc1)C1(O)CCCCC1
inactive: [1] | [2] | [3] | [4] | [5] | [6] | [7]

O=C(CO)[C@@H](O)[C@H](O)[C@H](O)CO
inactive: [1] | [2] | [3] | [4] | [5] | [6] | [7] | [8] | [9]

CC1=NS(=O)(=O)c2cc(Cl)ccc2N1
inactive: [1] | [2] | [3] | [4] | [5] | [6] | [7] | [8] | [9]

CN1[C@@H]2CC[C@H]1CC(OC(=O)C(O)c1ccccc1)C2 (stereo partly drawn)
inactive: [1] | [2] | [3] | [4] | [5] | [6] | [7]

CCCCN(CCC(=O)OCC)C(C)=O
inactive: [1] | [2] | [3] | [4] | [5] | [6] | [7] | [8] | [9]

CC(=O)c1ccc2ccccc2c1
inactive: [1] | [2] | [3] | [4] | [5] | [6] | [7] | [8] | [9]

CC(C)CC(C)(N)C#N (stereo not drawn)
inactive: [1] | [2] | [3] | [4] | [6] | [7] | [8]

CN1CCC(=C2c3ccccc3CCc3cccnc32)CC1
inactive: [1] | [2] | [3] | [4] | [6] | [7]

C=CN1CCCCCC1=O
inactive: [1] | [2] | [3] | [4] | [5] | [6] | [7] | [8] | [9]

CC1OC1C1CCC2(C)OC2C1 (stereo not drawn)
inactive: [1] | [2] | [3] | [4] | [5] | [6] | [7] | [8] | [9]

[Ca+2]
inactive: [1] | [2] | [3] | [4] | [6] | [7] | [8]

COc1cc(C(=O)OC(COCCC(C)C)CN2CCOCC2)cc(OC)c1OC (stereo not drawn)
inactive: [1] | [2] | [3] | [4] | [5] | [6] | [7] | [8] | [9]

CN1CCN(c2cc3c(nn2)Oc2ccccc2N3C)CC1
inactive: [1] | [2] | [3] | [4] | [6] | [7]

CC1=C(C/C=C(\C)CCC[C@H](C)CCC[C@H](C)CCCC(C)C)C(=O)c2ccccc2C1=O
inactive: [1] | [2] | [3] | [4] | [5] | [6] | [7] | [8] | [9]

N[C@@H](CCC(=O)O)C(=O)O
inactive: [1] | [2] | [3] | [4] | [6] | [7] | [8] | [9]

NC(=O)N[C@@H](CCC(=O)O)C(=O)O
inactive: [1] | [2] | [3] | [4] | [5] | [6] | [7] | [8] | [9]
